AMA1-RON2 inh – AMA1-RON2 (P. falciparum) interaction inhibition. 360,000 compounds, 0.2% hits. AlphaScreen AMA1-biotinylated RON2 peptide binding. AID 720542. Potency, µM (series often up to 58.2 µM), hits mostly inhibitors; further: nearly all actives have a fitted effect of over 45% in size
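AMA1 (3D7) with his tag at 25 nM final met compounds first, then biotinylated RON2 peptide at 25 nM; detection used donor plus acceptor beads, 10 µg/mL apiece, read by AlphaScreen after 30 min at room temperature.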
RE007 growth inh – less growth of the S. pombe RE007 Vpr strain. S. pombe RE007 Vpr strain, BacTiter-Glo ATP luminescence, 24 h. Potency, µM (top dose mostly 92.2 µM), most hits filed as inhibitors. 360,000 compounds, 0.21% hits; active means well fitted falling curve with a large enough effect; inconclusive means small, poorly fitted or top-dose-only effect; inactive means no such curve, though single readings can be large or run the other way; further: nearly all actives have a fitted effect of over 50% in size
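Fission yeast RE007 carrying one integrated HIV-1 vpr copy, seeded at OD 0.01 in PMG+AL medium with 23 nL pinned compound. Grown 24 h at 30 degrees; viability read by BacTiter-Glo luminescence after 5 min.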
LmPK inh – LmPK (Leishmania mexicana) enzyme inhibition; Q27686; purified LmPK, Kinase-Glo ATP luminescence, 1 h; Potency, µM (doses to about 57.5 µM), actives largely listed as inhibitors; 290,000 compounds, 0.37% hits
Target sequence (Q27686 whole entry, looked up): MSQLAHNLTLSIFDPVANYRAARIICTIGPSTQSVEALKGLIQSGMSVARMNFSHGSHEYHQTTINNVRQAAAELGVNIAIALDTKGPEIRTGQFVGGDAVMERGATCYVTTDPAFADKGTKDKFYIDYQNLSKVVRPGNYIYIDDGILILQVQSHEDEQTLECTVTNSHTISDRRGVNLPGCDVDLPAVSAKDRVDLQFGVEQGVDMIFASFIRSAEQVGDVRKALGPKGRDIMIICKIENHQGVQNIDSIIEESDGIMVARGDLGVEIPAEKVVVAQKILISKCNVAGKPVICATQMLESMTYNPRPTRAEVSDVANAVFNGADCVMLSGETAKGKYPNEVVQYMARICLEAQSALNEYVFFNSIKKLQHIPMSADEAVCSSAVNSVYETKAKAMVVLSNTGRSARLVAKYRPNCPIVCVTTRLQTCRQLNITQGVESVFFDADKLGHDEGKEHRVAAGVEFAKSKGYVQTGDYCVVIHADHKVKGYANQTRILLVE
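Kinase-Glo luminescence read after 1 h RT reaction of 0.1 nM LmPK with 0.5 mM PEP and 0.1 mM ADP. Activity scaled between uninhibited and enzyme-free controls.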
TbPYK inhibitor – blocks Trypanosoma brucei pyruvate kinase | TbPYK enzyme, Kinase-Glo Plus ATP luminescence, 45 min | 410,000 compounds, 0.12% hits | Q57TT1 | Potency, µM (doses to about 76.8 µM), hits mostly inhibitors; further: nearly all actives have a fitted effect of over 50% in size
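T. brucei PYK with substrate was exposed to pin-transferred compounds across a concentration series, then started with 130 uM ADP (final). After 45 min at room temperature, Kinase-Glo Plus luminescence was read, normalized and curve-fitted.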
Sm TGR inh – S. mansoni TGR enzyme inhibition. Q962Y6. purified TGR, DTNB reduction, TNB absorbance 405 nm. Potency, µM (titrated, usually from 114 µM), usual class: inhibitors. 360,000 compounds, 3% hits. AID 485364; further: nearly all actives have a fitted effect of over 60% in size
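Kinetic colorimetric format: TGR-catalysed, NADPH-driven DTNB reduction monitored via TNB absorbance. Enzyme dispensed at 20 nM; compound exposure 15 min at room temperature before reaction start.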
Numbers stand for hits; - = inactive; ? = inconclusive; . = no result given; ! = not active in a repeat; [ ] = remark or other dose. The list is not random: actives were taken first. Their share in the collection is about 3.2%. Unless noted, the call rests on the fitted dose curve; in most records, active means well fitted curve in the direction sought with a large enough effect; inconclusive means small, poorly fitted or top-dose-only effect, or another doubt; inactive means no such curve, though single readings can be large; an effect the other way counts as inactive or inconclusive.

SMILES	AMA1-RON2 inh	RE007 growth inh	LmPK inh	TbPYK inhibitor	Sm TGR inh
C/C(=N/NC(=O)CSc1nc2ccccc2n1C)c1ccco1	-	-	-	-	-
CCOC(=O)c1ccc(-n2c(CCC(=O)O)ccc2-c2ccc(F)cc2)cc1	-	.	-	-	22µM
CCN1C(C(=O)c2ccccc2)=C(OC(=O)COc2ccccc2)c2ccccc2S1(=O)=O	.	.	.	-	16µM
N#Cc1ccc(CN2CCCC3(CCN(S(=O)(=O)c4ccccc4)CC3)C2)cc1	.	.	.	-	.
CCCCc1nc2c(c3c1C[C@H](C)OC3)CN(S(=O)(=O)c1ccc(Cl)c3nonc13)CC2	.	.	-[11.5 µM]	.	.
COc1ccc(N2C(=O)C(CC(=O)Nc3ccccc3)N(CCC3=CCCCC3)C2=O)cc1 (centres undefined)	.	.	.	-	-
Cc1ccc(-c2ccc(CCC(=O)O)n2-c2cccc(C(=O)O)c2)cc1	-	-	-	-	13µM
Cc1ccccc1C(=O)Nc1nnc(S(=O)(=O)N(C)Cc2ccccc2)s1	.	.	.	-	-
O=C(Nc1cccc(S(=O)(=O)NCc2ccco2)c1)c1ccc(Cl)cc1	-	-	.	-	.
CC(C)N(C(=S)Nc1cccc(S(=O)(=O)N(C)C)c1)c1ccccc1	-	-	-	-	11µM
Oc1ccc(COc2cccc3ccccc23)c2cccnc12	.	.	.	.	8.91µM
Cc1nn(-c2ccccc2)c2c1cc1c(=O)[nH]c(=O)nc-1n2-c1cccc(Cl)c1	.	.	.	-	-
c1c2c(cc3sc(N4CCOCC4)nc13)OCCO2	-	?	14µM	?	-
O=C(c1ccccc1)c1ccccc1N1C(=O)C=CC1=O	-	35µM	14µM	5µM	0.56µM
Oc1[nH]c(=S)sc1C=C1N=c2ccccc2=N1	-	-	16µM	?	-
Nc1cc(=O)[nH]c(=S)n1-c1ccccc1	-	-	-	-	-
O=C(NCc1ccco1)C1c2ccccc2Oc2ccccc21	-	-	-	-	40µM
O=C(Nc1ccc(C(F)(F)F)cc1Cl)c1ccc(Cn2cc(Br)cn2)o1	-	-	-	-	45µM
COc1ccc2ccc(O)c(CN3CCN(S(=O)(=O)c4cc([N+](=O)[O-])ccc4C)CC3)c2c1	-	-	.	-	1.58µM
CSc1nnc(C)c(=O)n1COC(=O)c1cc(Cl)ccc1[N+](=O)[O-]	-	-	-[11.5 µM]	-	22µM
CCOC(=O)c1cccc(NC(=O)NCCc2c(C)nn(C)c2C)c1	.	.	.	-	-
CNc1cc(C)c(C#N)c2nc3ccccc3n12	-	-	-	-	-
Fc1ccc2c(c1)[C@H]1OCC[C@H]1[C@@H](c1ccco1)N2	-	-	-	-	-
COCCN1CCn2c(nc3cc(NC(=O)c4cccs4)ccc32)C1	-	-	-	-	18µM
COc1ccc(CN2CC[C@H]3C=CCc4cccc(c43)C2)cc1	?	-	.	-	28µM
SMILES	AMA1-RON2 inh	RE007 growth inh	LmPK inh	TbPYK inhibitor	Sm TGR inh
CC(=O)Oc1cccc2c1C(=O)c1c(OC(C)=O)cc(C(=O)O)cc1C2=O	-	-	?	-	-
CCc1ccc(CNC(=O)CSc2cc(=O)n(C)c3ccc(Cl)cc23)cc1	.	.	.	-	-
COCCN=C1N[C@@H](c2ccccc2)C(C(=O)OC)=C(C)N1Cc1ccccc1	-	-	-	-	22µM!
O=C(O)CCc1nc(-c2ccccc2)c(-c2ccccc2)o1	.	.	-	-	-
CN(C)C1(CNC(=O)C2CCN(S(=O)(=O)c3cc(Cl)ccc3Cl)CC2)CCCCC1	-	-	-	-	25µM
NC(=O)/C=C/C(=O)Nc1ccc(Cl)cc1	-	11.2µM	-	-	3.55µM
CCc1ccc(NC(=O)CCn2c(-c3ccc(OC)cc3)cc(C(C)=O)c2C)cc1	.	.	.	-[15.4 µM]	-
Cc1nn(-c2ccccc2)c(N)c1-c1ccccc1	-	-	-	-	-
Cc1ccc(NC(=O)Nc2nnc(SCC(=O)N3CCCCC3)s2)cc1	.	.	.	-	-
Cc1ccc(N2CCN(S(=O)(=O)c3ccc4oc(=O)c5ncn(C)c5c4c3)CC2)c(C)c1	.	.	.	-	-
Cc1ccc(S(=O)(=O)NCc2cc(=O)n(C)c(=O)n2C)cc1C	-	-	-	-	-
CN(CCc1ccccc1)c1cc2c(c3c1ccn3C)C1CCC2C1 (centres undefined)	16µM	-	.	-	.
CCc1ccc(/C=N/NC(=O)c2ccccn2)cc1	-	-	13µM	-	-
COc1ccc(N(CC(=O)NCc2ccco2)S(C)(=O)=O)cc1OC	-	-	-	-	-
COc1ccc(-c2cc3ccccc3[nH]2)cc1	-	-	-	-	-
Cc1cccc(-c2nc(CS(=O)CC(=O)NCC3CCCO3)c(C)o2)c1 (centres undefined)	-	-	-	-	28µM
Cc1ccc(C2/C(=C(/O)c3ccccc3)C(=O)C(=O)N2CCN2CCOCC2)o1 (centres undefined)	-	-	-	-	45µM
O=C1CCCN1CCCNC(=S)Nc1ccc(Cl)cc1Cl	-	-	-	-	89µM
CCn1c(SCC(=O)NCc2ccco2)nnc1C(C)C	-	-	-	-	-
C=CCn1c(O)c(N=NC(=O)CNC(=O)/C=C/c2ccco2)c2ccccc21	-	-	-	-	18µM
O=C(CCN1CCN(c2ccccc2F)CC1)Nc1ccc(F)cc1	-	-	-	-	?
N#C/C(=C/c1ccc(N2CCOCC2)o1)c1ccc(Br)cc1	-	-	-	25.1µM	2µM
COc1ccc(C(=O)NC(=S)Nc2ccc(Cl)c(C(=O)O)c2)cc1	-	-	-	-	40µM
O=C(N/N=C(\c1ccccc1)c1cccnc1)c1cc(O)ccc1O	.	.	-	.	40µM
Cc1cccc(C)c1OCCn1c(CCNC(=O)C2CCCCC2)nc2ccccc21	.	.	.	-	-
COc1ccc(C)cc1NC(=O)N1CCC(CN2CCOCC2)CC1	.	.	.	-	-
O=C(N=Nc1c(O)[nH]c2ccccc12)c1cccs1	-	-	16µM	-	-
CCOC(=O)CSc1nnc(CNc2ccc(Cl)cc2)n1-c1ccccc1	-	-	-	-	-
COc1cc2c(C#CCCCO)c(-c3ccc(C#N)cc3)oc(=O)c2cc1OC	-	-	.	-	31.6µM
Cc1onc(-c2c(F)cccc2Cl)c1C(=O)OCC(=O)NCc1ccco1	-	-	-	-	18µM

Compound activity as filed in PubChem.
